Screening data from PubChem BioAssay.
Most compounds without a hit are left out; they make up all but 2.9% or so of the library.
PLCg1 inh = inhibitors of human phospholipase C gamma1; P19174; purified PLC-gamma1, fluorogenic substrate, fluorescence; inhibition, % at 12.2 µM; 370,000 compounds, 0.84% hits; in the data active = inhibition above about 9.5%
proKLK7 act = activators of human kallikrein-7 zymogen | purified proKLK7, EDANS-DABCYL substrate fluorescence; 100% is mature enzyme control, 0% vehicle | 370,000 compounds, 0.9% hits | activation, % at 7 µM | P49862 | AID 652039;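 active = activation above the mean of all tested compounds plus 3 SD, computed per campaign excluding outliers beyond control limits, cut at about 13% in these data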
ADAM10 inh = inhibitors of human ADAM10 | 370,000 compounds, 0.62% hits | inhibition, % at 7 µM | recombinant ADAM10, EDANS/DABCYL FRET peptide cleavage, 3 h | O14672;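 active = inhibition above a per-campaign cutoff equal to the mean of compounds falling between control-based bounds plus 3 SD, cut at about 20% in these data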;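 note: 0% = DMSO wells while the 100% control is not disclosed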
ADAM17 inh = inhibits human ADAM17; P78536; recombinant ADAM17, EDANS/DABCYL FRET peptide cleavage; inhibition, % at 6.95 µM; 370,000 compounds, 0.83% hits;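 active = inhibition above the mean of compounds lying between control limits plus 3 SD, set per campaign, cut at about 8.5% in these data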;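 note: 0% = DMSO-only wells as the low control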
PLC-beta3 inh = inhibitors of human phospholipase C beta3; Q01970; Purified PLC-beta3, fluorogenic substrate, fluorescence; inhibition, % at 12.2 µM; 370,000 compounds, 0.18% hits; AID 720704; in the data active = inhibition above about 11%;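 note: 0% = median of compound wells on plate and 100% = full blocker control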
ADAM10 confirm = human ADAM10 inhibition, confirmation; shares compounds with ADAM10 inh; ADAM10 QFRET peptide cleavage, EDANS fluorescence; inhibition, % at 6.95 µM; 2,100 compounds, 1% hits;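 active = inhibition above about 20% chosen separately for each screening run, limit read from the data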;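 note: 0% = DMSO wells and 100% = marimastat wells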
ADAM17 counter = counter-screen for ADAM10 exosite inhibitors: inhibitors of human ADAM17; shares compounds with ADAM10 inh; ADAM17 QFRET peptide cleavage, EDANS fluorescence; inhibition, % at 6.95 µM; 2,100 compounds, 0.5% hits; AID 743214;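 active = mean triplicate inhibition above the solvent-only control wells' mean plus 3 SD, cut at about 12% in these data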;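 note: 0% = DMSO wells and 100% = marimastat wells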
The depositor's hits bear a star; i = inactive; · = no result given.

SMILES	PLCg1 inh	proKLK7 act	ADAM10 inh	ADAM17 inh	PLC-beta3 inh	ADAM10 confirm	ADAM17 counter
COc1cc(/C=C2\SC(=S)N(CCC(=O)Nc3cccc(O)c3)C2=O)cc(OC)c1OC	-16.1	-1.8	20.8*	6.2	-25.6	5.0	1.9
Cc1cc(C)nc(SCCCNCc2ccccc2)n1	2.3	0.3	-3.4	-4.1	-3.7	·	·
COc1ccc(C(=O)c2coc3ccc(O)c(CN4CCOCC4)c23)cc1	1.8	0.7	-2.2	-1.0	-0.6	·	·
CCc1cccc(C)c1NC(=O)COC(=O)CNS(=O)(=O)/C=C/c1ccccc1	1.1	0.4	4.1	2.8	3.5	·	·
COCCNC(=O)c1ccc2c(=O)n(Cc3ccco3)c(SCC(=O)NC3CCCC3)nc2c1	1.2	-0.3	-14.4	-4.9	0.2	·	·
COc1ccc(-c2cn3cccnc3n2)cc1NC(=O)C(C)C	-482.7	8.3	i	-153.3	i	·	·
Cc1nc(NC(=O)COC(=O)CCc2nc3ccccc3s2)c(Cl)cc1Cl	4.5	-0.1	-13.1	2.1	-0.4	·	·
COc1ccc(/C=N/NC(=O)c2ccc(NC(=O)c3cccc([N+](=O)[O-])c3)cc2)c(OC)c1	0.8	0.0	2.6	-1.2	-1.7	·	·
COCCCNC(=O)CC1C[C@H](C(=O)N2CCOCC2)[C@@]2(C)c3[nH]c4ccccc4c3CCN2C1=O (stereo not given in full)	4.2	-0.6	-0.9	-0.6	-0.7	·	·
COc1ccccc1NC(=O)N1CCC(c2nnc(SCC(N)=O)n2C)CC1	0.0	0.0	-0.3	-0.8	2.3	·	·
COc1cccc(CNc2ccc(Br)cn2)c1O	7.4	0.4	24.6*	5.5	6.0	-0.4	0.3
Cc1ccccc1-c1nc(CS(=O)CC(=O)NCCN2CCOCC2)c(C)o1 (stereo not given)	-0.8	0.2	4.1	1.4	0.1	·	·
CN(c1ccccc1)S(=O)(=O)c1nnc(NC(=O)c2ccco2)s1	-13.2	-0.2	47.8*	0.5	-20.4	4.4	1.1
Oc1ccc(C[C@H]2CNC(=S)N2CC2CCCN2C[C@H](Cc2ccc(O)cc2)N2C[C@H](Cc3ccccc3)N(CC3CCCCC3)C2=S)cc1 (stereo not given in full)	2.0	0.0	20.2*	12.9*	3.5	25.0*	8.9
CCOc1ccc(NC(=S)N(Cc2ccc(Cl)cc2)Cc2ccco2)cc1	6.9	0.3	24.2*	7.5	-0.2	10.2	3.2
COc1ccc(C2(c3ccc(OC)cc3)NC(=O)N(CC(=O)Nc3ccccc3C(F)(F)F)C2=O)cc1	5.2	0.4	21.2*	8.0	-1.2	2.1	1.0
Oc1ccc(Cl)cc1Sc1cc(Cl)ccc1O	3.2	0.9	25.5*	6.3	-8.8	8.4	1.9
CCS(=O)(=O)c1ccc2oc(Nc3ccc(C(C)(C)C)cc3)nc2c1	3.1	-0.2	24.3*	6.1	-4.6	0.8	0.2
Cc1onc(-c2ccccc2)c1-c1nnc(COC(=O)c2ccc(O)cc2)o1	0.5	-0.2	22.0*	6.7	-2.9	0.3	0.4
O=C(NC(C(=O)N/N=C/c1cccc2ccccc12)c1n[nH]c(=O)c2ccccc12)c1ccccc1 (stereo not given)	2.5	-6.1	21.9*	7.4	0.0	18.6	6.3
O=C1C(=O)N(C2CCCC2)C(=O)N1Cc1c(F)cccc1Cl	-2.7	0.0	20.7*	-0.8	-0.2	1.5	-0.1
CCC(CO)Oc1cc(NCc2ccc(Cl)cc2)c2ncn(C(C)C)c2c1 (stereo not given)	-46.6	-0.3	-10.5	-9.5	-56.9	·	·
CSCC[C@H](NC(=O)OC(C)(C)C)c1nnc(SCc2cccc(F)c2)o1	3.4	-0.6	20.4*	1.4	3.8	1.4	0.1
CC(=O)Nc1cccc(C(=O)OC(C(=O)c2ccc(C)cc2)c2ccccc2)c1 (stereo not given)	-1.2	0.3	25.2*	6.8	-0.9	5.5	1.8
Cc1nc2c(C(=O)Nc3ccc(N4CCCC(O)C4)cc3)snc2c(=O)[nH]1 (stereo not given)	1.8	0.3	-6.3	-4.8	-7.0	·	·
SMILES	PLCg1 inh	proKLK7 act	ADAM10 inh	ADAM17 inh	PLC-beta3 inh	ADAM10 confirm	ADAM17 counter
O=C(NC1CCCc2ccccc21)c1cccc(S(=O)(=O)N2CCN(c3ccccc3)CC2)c1 (stereo not given)	4.7	-0.2	20.1*	9.5*	1.2	8.8	2.4
COc1ccc(NC(=O)Cc2coc3cc(C)c(C(C)C)cc23)cc1S(=O)(=O)N1CCOCC1	0.8	0.6	21.5*	6.5	-7.1	3.7	1.3
O=C(Nc1cc(Sc2ccccn2)cc([N+](=O)[O-])c1)c1cccc(Cl)c1	0.2	-1.3	19.8*	7.2	4.5	7.2	2.7
COc1cccc(CN2CCNC(=O)C2CC(=O)NCCCN2CCCC2=O)c1 (stereo not given)	-3.5	-0.7	-8.3	-6.5	-15.0	·	·
COC(=O)c1ccc(-c2cc3onc(-c4ccccc4)c3c(=O)n2C)cc1	2.1	-0.3	71.3*	1.2	0.2	24.6*	7.2
O=C(Oc1cccc(NC(=O)c2ccco2)c1)c1ccc(Br)c(S(=O)(=O)N2CCCCC2)c1	4.6	0.7	27.8*	12.6*	9.3	3.3	1.2
O=C(Nc1ccc(S(=O)(=O)NCCc2ccccc2)cc1)c1ccc(Br)o1	-1.1	-0.7	20.6*	6.4	-4.2	1.9	0.7
C[C@@H]1CN([C@H](C)CO)C(=O)Cc2cc(NC(=O)CCC(F)(F)F)ccc2O[C@@H]1CN(C)C(=O)Nc1ccccc1	2.2	0.5	7.5	1.1	2.2	·	·
CC(C)C[C@H]1CN=C(Nc2ccccc2)N1CCC1CCCCC1	2.1	0.4	-0.2	-0.8	3.0	·	·
COc1ccc(S(=O)(=O)NC(CC(=O)NCc2ccc3c(c2)OCO3)c2ccco2)cc1 (stereo not given)	-2.0	-0.3	-2.5	1.3	-1.1	·	·
Cc1ccc(C(=O)NC(NCC2CCCO2)C(Cl)(Cl)Cl)cc1 (stereo not given)	3.0	-0.3	1.1	1.0	0.8	·	·
Cc1ccc(NC(=O)c2nc[nH]c2C(=O)N[C@@H](C)c2ccccc2)cc1	-26.2	0.9	23.8*	5.9	1.3	4.8	2.1
CCOc1ccccc1C(=O)Nc1cccc2ccccc12	-8.0	-0.3	5.8	2.0	-9.3	·	·
CC1CCCC(NC(=O)COC(=O)c2ccc(Cl)nc2)C1C (stereo not given)	0.8	-0.7	-11.9	-3.7	-9.8	·	·
O=C(c1cccc(C(=O)N2CCN(c3ccccc3F)CC2)c1)N1CCN(c2ccccc2F)CC1	0.8	-0.1	-4.3	-5.1	2.7	·	·
COc1cccc(C2C(C(=O)c3cccs3)=C(O)C(=O)N2CCN2CCOCC2)c1 (stereo not given)	0.1	-0.6	-13.4	-1.9	-4.7	·	·
CCCOc1ccc(C(=O)CCC(=O)OCC(=O)N(CC)c2c(N)n(Cc3ccccc3)c(=O)[nH]c2=O)cc1	0.7	0.4	-4.3	-4.9	-5.9	·	·
O=C1c2ccccc2C(=O)N1CCc1c(-c2ccccc2)[nH]c2ccccc12	5.8	-0.3	20.0*	5.5	2.2	6.6	1.9
